The full list was thinned out, with hits kept by preference.
SF-1 inh – inhibitors of human nuclear receptor SF-1; Q13285; CHO-K1 Gal4-SF-1 LBD luciferase reporter; actives 0.55% (n = 65,000); inhibition, % at 10 µM;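 active means inhibition above the mean inhibition of all tested compounds plus 3 SD, cut at about 48% in these data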;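 further: 0% = SF-1 transfected cells with DMSO and 100% = mock-transfected cells lacking SF-1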
Target sequence (Q13285 whole entry, looked up, the tested form may be a part): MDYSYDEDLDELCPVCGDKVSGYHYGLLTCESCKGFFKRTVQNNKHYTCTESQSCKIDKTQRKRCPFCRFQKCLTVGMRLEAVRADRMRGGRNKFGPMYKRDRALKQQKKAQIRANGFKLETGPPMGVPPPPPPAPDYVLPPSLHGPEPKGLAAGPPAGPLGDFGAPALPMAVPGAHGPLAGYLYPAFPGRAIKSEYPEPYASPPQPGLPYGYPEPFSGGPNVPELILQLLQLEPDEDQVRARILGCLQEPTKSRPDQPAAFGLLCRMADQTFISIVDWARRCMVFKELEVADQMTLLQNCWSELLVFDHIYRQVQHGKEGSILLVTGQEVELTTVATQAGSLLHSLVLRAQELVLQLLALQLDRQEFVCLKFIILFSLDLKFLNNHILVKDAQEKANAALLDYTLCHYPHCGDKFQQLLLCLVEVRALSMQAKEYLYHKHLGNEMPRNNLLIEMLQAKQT
Numbers without * were called inactive.

SMILES	SF-1 inh
COC(=O)c1cc(Br)c(=O)n(Cc2ccc3c(c2)OCO3)c1	-12
CC(C)c1ccc2oc(-c3cc(N)ccc3O)nc2c1	60*
c1ccc(OCCSc2ncnc3nc[nH]c23)cc1	-24
COCCn1c(C)cc(C(=O)CSc2nc3ccccc3c(=O)[nH]2)c1C	-8
CCN(CC)c1ccc(-c2nn3c(-c4ccccc4OC)nnc3s2)cc1	67*
CC(=O)Nc1ccccc1OCC(=O)c1cc(C)n(Cc2cccs2)c1C	70*
COc1cccc(NC(=O)CSc2nnc(-c3cc(C)n(-c4ccccc4)c3C)o2)c1	67*
Cc1nc(CSc2nnc(C)s2)cs1	5
Cc1cccc(N(C)C(=S)Oc2ccc3ccccc3c2)c1	-9
COc1cccc(OC)c1NC(=O)Cc1nn(C)c(=O)c2ccccc12	-3
Cc1cc(N2CCN(c3nnnn3-c3ccccc3)CC2)n2ncnc2n1	-6
O=C(CN1C(=O)CSC1=O)Nc1ccc(F)c(F)c1F	4
CCOC(=O)CC(=O)CSc1nnc2c(n1)[nH]c1ccccc12	-53
COC(=O)c1ccc(COc2ccc(-c3nn[nH]n3)cc2)cc1	-24
Cc1ccc(-c2csc3ncnc(Sc4nnc(CN5CCCCCC5=O)o4)c23)cc1	71*
Nc1ccc2oc(CCc3ccccc3)nc2c1	-79
CSc1nc(=NC(C)=O)ss1	18
C/C(=N\O)c1ccc2c3c([nH]c2c1)CCCC3	-64
O=S(=O)(/C=C/c1ccccc1)n1cnc2ccccc21	5
COc1ccc(CCCc2nnc(SCC(=O)Nc3nccs3)n2C)cc1C	-1
Cc1cc(C)n(-c2nc3c(c(=O)[nH]c(=O)n3C)n2CC(C)C)n1	-29
O=C(CCCSc1nc2ccccc2[nH]1)NC1=NCCS1	12
COCCNc1nc2c(c(=O)n(C)c(=O)n2C)n1Cc1cccc(C)c1	-2
CCOC(=O)N1CCC(NC(=O)c2cccnc2SC)CC1	-2
C=CCNc1sc(C(=O)c2cccs2)c(N)c1C#N	-8
SMILES	SF-1 inh
Cc1csc(NC(=O)Cc2nn(C)c(=O)c3ccccc23)n1	54*
CC(C)(C)c1ccc(-c2conc2N)cc1	-52
CCOC(=O)CNc1c(N2CCN(c3ccccn3)CC2)c(=O)c1=O	-14
Cc1cc(N2CCc3ccccc32)n2ncnc2n1	16
COc1cccc(Cn2c(-c3nonc3N)nc3ccccc32)c1	-62
CCc1ccc2oc(-c3cc(N=Cc4cccc(OC)c4O)ccc3O)nc2c1	51*
COCCn1c(SCc2nc3ccccc3s2)nc2ccccc21	-50
CCSCCNC(=O)c1cncc(Br)c1	17
CC(C)(C)n1ncc2c(=O)n(CC(=O)NCc3ccccc3)cnc21	-78
CCOc1ccc(NC(=O)CSc2nnc(C3CC3)n2N)cc1	3
CCc1ccc(-c2nc(CSCC(=O)NCCCN3CCCC3=O)c(C)o2)cc1	63*
O=c1oc2ccccc2cc1NCc1ccccc1O	-8
COc1c(C)cccc1C(=O)Nc1ccc(CN2CCOCC2)cc1	-62
COC(=O)C(C)n1cnc2c(cnn2-c2ccc(Cl)cc2)c1=O (stereo not drawn)	-53
Cc1ccc2[nH]c3c(N4CCCCCC4)ncnc3c2c1	74*
COc1cc2c(C#N)c(N3CCc4ccccc4C3)nc(N)c2c(N)n1	-8
COCCNC(=O)c1cc(-c2ccccc2OC)on1	-71
O=C(CCC(=O)N(CC(=O)NC1CCCCC1)c1ccc2c(c1)OCO2)Nc1ccccn1	-14
Cc1csc(NC(=O)c2sc3nc(-c4cccs4)ccc3c2N)n1	-50
Cc1ccc(NC(=O)CSC2=C(C#N)C(c3ccc4c(c3)OCO4)C3=C(CCCC3=O)N2)c(C)c1 (stereo not drawn)	5
O=C(NCCN1CCOCC1)C1CCC(=O)N1C1CCCCC1 (stereo not drawn)	11
O=C(NCc1ccco1)C1CCC(CNS(=O)(=O)c2cccc3cccnc23)CC1 (stereo not drawn)	-6
COC(=O)c1ccc(C(=O)OC)c(NC(=O)CSc2nnc(-c3ccccc3Cl)o2)c1	3
CCOC(=O)N1CCC(C(=O)Nc2ccc(OCC)cc2)CC1	-17
O=C(Nc1ccc2c(c1)OCO2)c1cccs1	-61
SMILES	SF-1 inh
CCOC(=O)C1CCN(c2ncnc3c2cnn3-c2ccc(Cl)cc2)CC1	56*
CCN(C(=O)c1ccc(C(C)(C)C)cc1)c1nnc(Cn2nnc3ccccc32)s1	69*
CCCCOC(=O)C(C)c1c(C)[nH]c(=S)[nH]c1=O (stereo not drawn)	-5
CS(=O)(=O)N1CCN(c2nc(-c3ccc(F)cc3)cs2)CC1	-24
CC(=O)c1cccc(NC(=O)CN(c2ccc(C)cc2)S(=O)(=O)c2cccc3nonc23)c1	9
CCS(=O)(=O)Nc1cc(-c2nc3cccnc3s2)ccc1C	-71
C=CCNC(=O)NS(=O)(=O)c1ccc(C)cc1	4
COC(=O)c1ccc(=O)n(-c2ccc(OC)cc2)c1	16
C=CCn1c(=O)[nH]c2cc(C(=O)N3CCN(c4ccc(C(C)=O)cc4)CC3)ccc2c1=O	-14
CC(=O)c1c(C)[nH]c(C(=O)OCCCCN2C(=O)c3ccccc3C2=O)c1C	84*
O=C(Cn1c(=O)sc2ccccc21)NCCOc1ccccc1F	-10
O=C(Nc1ccc2c(c1)OCO2)c1cnn2cccnc12	-70
O=C(CSc1nnc(COc2cccc3cccnc23)o1)N1CCc2ccccc21	53*
COc1cccc(C(=O)Cn2c(Br)nc3c2c(=O)n(C)c(=O)n3C)c1	12
O=C(CSc1ccccn1)N1CCN(c2ccccc2)CC1	-1
NC(=O)C1CCN(CCC(=O)Nc2cccc(Cl)c2)CC1	0
Cc1ccccc1OC(=O)CCC(=O)OCCCC(F)(F)C(F)(F)F	-3
O=c1c2ccccc2nnn1CSc1nnc2ccccn12	-78
CCN1CCN(c2ncc(C(=O)N3CCCc4ccccc43)c3ccccc23)CC1	-15
Cc1ccc(-c2nc3nc4ccccc4nc3n2Cc2ccco2)cc1	59*
CCCCOc1ccc(-c2ncc(Cl)cn2)cc1	-26
COc1cccc(-c2nc(-c3ccc(NC(=O)c4cccnc4)cc3)no2)c1	-55
Cc1ccc(-c2nsc3c(N4CCC(C(N)=O)CC4)ncnc23)cc1	49*
CC1(C)Cc2c(c(-c3ccccc3)nc(N3CCCC3)c2C(N)=O)CO1	8
O=S(=O)(NCc1ccncc1)c1ccc(Br)s1	83*
SMILES	SF-1 inh
CCOC(=O)C1CCCN(c2nc(C)nc3c2oc2ccccc23)C1 (stereo not drawn)	17
c1ccc2c(-c3nc(-c4ccncc4)no3)cccc2c1	-74
Brc1ccc(-c2nc(-c3cccnc3)no2)o1	-66
COCCCNC(=O)CS(=O)Cc1nc(-c2ccccc2C)oc1C (stereo not drawn)	-18
Fc1ccc(-n2[nH]nnc2=S)cc1N1CCCC1	5
C=C(C)CSC1=C(C#N)C(c2ccccc2)CC(=O)N1 (stereo not drawn)	10
CC(C)N(C=O)C1(C(=O)NC2CCCCC2)CCCCC1	0
COc1ccc(C(CC(=O)Nc2nccs2)n2cccc2)cc1 (stereo not drawn)	-55
CC(C)c1nc(SCC(=O)Nc2ccc3c(c2)OCCO3)c2c(=O)n(C)c(=O)n(C)c2n1	8
Cc1c(NC(=O)CCCCCN2C(=O)C3C4C=CC(C4)C3C2=O)c(=O)n(-c2ccccc2)n1C (stereo not drawn)	-11

Bioassay records as filed in PubChem BioAssay.
